Assay results from PubChem BioAssay.
Active and inactive are the calls of the source.

Test: plasmodial surface anion channel blockers, osmotic lysis – cell-based, P. falciparum Indochina, OD700, 2 h, primary screen (AID 1155);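 further: lysis reports solute entry through the parasite surface anion channel PSAC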
Conditions: P. falciparum Indochina infected erythrocytes, higher = more signal, called active from +8 up or from −8 down

Structure (SMILES) | z-score
C=C(COC)/C(=C/C[C@H](OC(C)=O)c1ccc(CO)o1)c1cc(C(=O)OC)ccc1OC | -2.29 (inactive)
COC(=O)[C@@]1(Cc2ccc(OC)cc2)[C@H]2c3cc(C(=O)N(C)C)n(C)c3C[C@H]2CN1C(=O)c1ccccc1 | 0.451 (inactive)
CCOC(=O)[C@H]1C/C=C/C[C@H](C(=O)OCC)C(=O)O[C@H]2[C@@H](OC)O[C@H](CO)[C@@H](OC(=O)c3c(OC)cccc3OC)[C@@H]2OC1=O | 2.34 (inactive)
CC(C)NC(=O)[C@@]1(c2ccc([N+](=O)[O-])cc2)CC(=O)N(C2CCCCC2)[C@@H]1c1ccc(CO)cc1I | 2.08 (inactive)
CN1C(=O)C2C=CC(C(O)c3ccc([N+](=O)[O-])cc3)N(N3CCCCC3)C2C1=O (configuration not stated) | 1.36 (inactive)
COCCOC(=O)N1C(=O)[C@@]2(c3cc(C#CCNC(N)=O)ccc31)[C@H](C(=O)N1CCN(c3ncccn3)CC1)[C@H]1C(=O)O[C@H](c3ccccc3)[C@H](c3ccccc3)N1[C@@H]2c1ccc(OCCO)cc1 | 1.93 (inactive)
O=C1NC(=O)C2C1C=CC(C(O)c1cc(C(F)(F)F)cc(C(F)(F)F)c1)N2Nc1ccccn1 (configuration not stated) | 0.701 (inactive)
COCCOC(=O)N1C(=O)[C@@]2(c3ccccc31)[C@H](C(=O)N1CCc3cc(OC)c(OC)cc3C1)[C@H]1C(=O)O[C@H](c3ccccc3)[C@H](c3ccccc3)N1[C@@H]2c1ccc(OCCO)cc1 | 1.85 (inactive)
COC(=O)C(CC#Cc1ccc2c(c1)[C@]1(C(=O)N2)[C@H](C(=O)Nc2nc3ccccc3s2)[C@H]2C(=O)O[C@H](c3ccccc3)[C@H](c3ccccc3)N2[C@@H]1c1ccccc1OCCO)C(=O)OC | 2.16 (inactive)
CN1C(=O)C2C=CC(C(O)c3ccccc3)N(N(c3ccccc3)c3ccccc3)C2C1=O (configuration not stated) | 0.693 (inactive)
COC(=O)[C@@]1(CCS(=O)(=O)c2ccccc2)N=C(c2ccc(OCCCO)cc2)O[C@H]1c1ccccc1CN=[N+]=[N-] | 3.74 (inactive)
COC(=O)[C@H](Cc1ccccc1)N1CC2=C[C@@H](C3CC3)n3c(=O)n(C)c(=O)n3[C@H]2[C@@H]1[C@@H](O)Cc1ccccc1 | 2.35 (inactive)
